The whole screen tested about 69,000 compounds, of which about 8,600 (12%) showed an effect of 50% or more. The sample as a whole holds a higher share of strong results than the screen did.

This assay relates to Plasmodium berghei. The assay can be described thus: Screen against P. berghei liver stage (PbLuc), transformed with Luciferase, at 10uM. The class given is functional, HepG2. The following applies: tested at 10 uM.
On to `Cc1ccc(NCc2ncc(C(C)(C)C)o2)c(Cl)c1`, for which the INHIBITION was -26.2%.

Regarding `CCN(Cc1ncc(C(C)(C)C)o1)Cc1ccccc1C`, the INHIBITION is reported as 53.3%. As for `Cc1cccc(CN(Cc2ccccn2)Cc2ncc(C(C)(C)C)o2)c1`, the figure is 71.5%; as for `CCN(Cc1cccc(Cl)c1)Cc1ncc(C(C)(C)C)o1`, 49%. As for `Cc1cccc(CN(Cc2ccccn2)S(=O)(=O)N(C)C)c1`, the figure is -1.38%; as for `CC(C)(C)c1cnc(CNc2cccc(Cn3cnnc3)c2)o1`, -17.6%; as for `Cc1cccc(NCc2ncc(C(C)(C)C)o2)c1`, 72.2%. Consider `Cc1cccc(CN(Cc2ccccn2)S(=O)(=O)N(C)C(C)C)c1`, for which the INHIBITION is listed as -12.4%. As for `Cc1ccc(CN(C)Cc2ncc(C(C)(C)C)o2)o1`, the figure is 46.4%. As for `Nc1ncc(-c2cccc(NC(=O)[C@@H]3CCCCN3)c2)cn1`, the figure is 14.5%. The value for `Cc1cncc(C(=O)N2C[C@H]3CCC[C@@]3(COc3ccccn3)C2)c1` was 24.5%; that for `CC(C)n1cnnc1C1CCCN(S(=O)(=O)CCCF)C1` (stereo unspecified) was 39.7%; that for `COc1ccc(C(=O)N2CCCC(C)C2)cc1F` (stereo unspecified) was 28.5%.

For `COCC1CN(C(=O)Nc2ccc(Cl)cc2Cl)CCO1` (stereo unspecified), the INHIBITION was 6.85%.

Take `Cc1ccoc1C(=O)N1CCc2ccc(=O)n(CCN(C)C)c2CC1`: the INHIBITION was -16.2%. The value for `CN(C)C(=O)c1cnn2c1OCCC2` was 60.6%; that for `N#Cc1ccc(N2CCC(OC3CCOCC3)CC2)cc1Cl` was 57%. As for `COC(=O)C1Cc2nc[nH]c2CN1Cc1ccc(Sc2ncccn2)o1` (stereo unspecified), the figure is 35.7%; as for `CS(=O)(=O)N1CCN(C(=O)c2cnn3c2OCCC3)CC1`, 31.6%; as for `CCN1CCN(S(=O)(=O)c2cc(Cl)c(Cl)cc2C)CC1`, 61.8%. The value for `c1ccc(OCc2noc(CN3CCN(C4CCCC4)CC3)n2)cc1` was 40.9%; that for `CCc1nc(CN2CCC(C(=O)N(C)C)CC2)cs1` was 11.8%; that for `O=C(Nc1ccccn1)c1ccc(F)c(S(=O)(=O)NC2CC2)c1` was 4.34%. On to `O=C(NCC(F)F)c1ccc(S(=O)(=O)NCCc2ccncc2)cc1`, for which the INHIBITION is 52.2%. The value for `Cc1oc(C(=O)O)cc1S(=O)(=O)Nc1cc(Br)ccc1Cl` was 38.8%. As for `CN1CCC(NC(=O)Cc2csc(C(C)(C)C)n2)CC1`, the figure is 47.2%. As for `CNc1nc(C(=O)N2CCN(c3cc(C)nc(C)c3)CC2)cs1`, the figure is 34.9%; as for `CCn1cc(-n2cc3nc(N4CCOCC4)[nH]cc-3c2=O)cn1`, -37.9%; as for `CC(Sc1nncn1C)C(=O)NCCCOc1ccc(F)cc1` (stereo unspecified), 51.7%. As to `CSCC(=O)N1C[C@@H]2CC[C@H]1CN(C1Cc3ccccc3C1)C2`, the INHIBITION was found to be -69.3%. The value for `Cc1c(NC(=O)NC2CN3CCC2CC3)cccc1C(=O)N1CCCC1` (stereo unspecified) was 21.5%; that for `COCCN(C)CC(=O)N1CCCC2(CCC(=O)N(CC3CC3)C2)C1` (stereo unspecified) was 29.4%; that for `Cc1nc(C2CCN(c3ccccc3)CC2)no1` was 32.8%. For `O=C(CN1CCOCC1)N1CCC(c2cc(N3CCCC3)ncn2)CC1`, the INHIBITION was determined as -85.6%. The value for `O[C@@H]1CN(c2cnc3ccccc3n2)CC[C@H]1c1ccc2c(c1)OCO2` was 60.1%. As for `CC1CCCCN1C(=O)CCn1cnc2sccc2c1=O` (stereo unspecified), the figure is 42.7%.

For the compound `NC(=O)C(NC(=O)c1cc(Br)c[nH]1)c1ccccc1` (stereo unspecified), the INHIBITION was 34.4%. As for `CN(C)C1CCN(Cc2cnc(S(C)(=O)=O)n2CC2CCCCC2)C1` (stereo unspecified), the figure is 81.6%; as for `CC[C@H](C)[C@H](NC(=O)c1cccc(-n2cnnn2)c1)C(=O)OC`, 30.5%; as for `O=C1CCC2(CCOC2)CN1Cc1ccc2nsnc2c1` (stereo unspecified), 16.8%. The value for `COCCCC1(C(=O)O)CCCN(Cc2cc3c(cc2C)OCCO3)C1` (stereo unspecified) was -31.4%. As for `O=C(NCc1nnc2n1CCCCC2)N1CCc2ccccc2C1`, the figure is 41.2%; as for `COCCN1CCCC12CCN(Cc1cncn1C)CC2`, 49.1%. Regarding `CCCOc1ccc2c(c1)OCC(C(=O)NC(C)Cn1ccnc1)=C2` (stereo unspecified), the INHIBITION worked out at 51%.

For the compound `O=C1CC(NS(=O)(=O)c2ccc(F)c(Cl)c2)CN1` (stereo unspecified), the INHIBITION came to -6.67%.

As to `CC(C)(C)c1nc(CC(=O)NCCC(=O)Nc2ccncc2)cs1`, the INHIBITION was 45.4%. Regarding `CO[C@H]1CCN(Cc2c(C)noc2C)[C@@H]2CN(Cc3cccnc3)C[C@H]12`, the INHIBITION is recorded as 28.5%. As for `CC(C)(O)CCc1cccc(C(=O)N2Cc3cnn(CCO)c3C2)c1`, the INHIBITION worked out at 14%. The value for `Cc1cnn(CC2CCCCN2c2nn3cc(C)nc3s2)c1` (stereo unspecified) was -23.9%. As for `CC(C)n1ccc2cc(C(=O)Nc3nc[nH]n3)ccc21`, the figure is -22.4%; as for `O=C(CC1CC2(CCN(CC3CC3)CC2)Oc2ccccc21)NC1CC1` (stereo unspecified), 7.5%.

Regarding `Cc1cc2c(cc1C)OC(C(=O)NCCNC(=O)C1CCCC1)C2` (stereo unspecified), the INHIBITION came out at -35.1%. With `Cc1cc(C(=O)NCC(F)(F)F)c2c(C3CCNCC3)noc2n1`, the INHIBITION was 64%. As for `O=C([C@H]1CC[C@@H]2[C@@H](CCN2c2ncccn2)O1)N1CCCCO1`, the figure is -13.2%. The value for `Cc1cnc(N2CCC3(CC2)CN(Cc2cccs2)CCO3)nc1` was 58.3%; that for `Cc1cc(NC(=O)CN2CCC(N(C)Cc3ncc(C)o3)C2)n(C)n1` (stereo unspecified) was -29.9%. `CCCc1nc(NCC(=O)N2CCOCC2)c2c(n1)c(C)nn2CC`: the INHIBITION came to 45.8%.

For `CC(C)(O)CCc1ccc(C(=O)N2CCN(CCS(C)(=O)=O)CC2)cc1`, the INHIBITION was 16.8%. Consider `COCCOc1ccc(NC(=O)C2CC(=O)N(CC3CC3)C2)cn1` (stereo unspecified), for which the INHIBITION was determined as 4.71%. As for `CCOc1nnc(CN(C)C2CCCN(c3ccc(C)nn3)C2)s1` (stereo unspecified), the figure is 46.7%; as for `CNC(=O)N1CC[C@@H]2CN(Cc3cccnc3)S(=O)(=O)[C@@H]2CC1`, 22.2%; as for `COc1ccc(C(=O)C2CCCN(c3cc(C#N)ccn3)C2)cc1F` (stereo unspecified), 63%. As for `OCC1(Cc2ccccc2F)CCCN(c2ccc3ccccc3n2)C1` (stereo unspecified), the figure is 89.9%. As for `CCn1c(SCC(=O)N2CCOCC2)nc2cc(C)[nH]c2c1=O`, the figure is 2.69%; as for `CCn1ncc(CN2CCc3c(nc(-c4cccnc4)[nH]c3=O)C2)c1C`, 23.3%.

For the compound `CN(C)C(CNC(=O)CCNC(=O)OCC(F)(F)F)c1ccsc1` (stereo unspecified), the INHIBITION is 61.9%. As to `N#Cc1cccc(N2CCCC(CO)(Cc3ccccc3F)C2)n1` (stereo unspecified), the INHIBITION stood at 23.5%. As for `COCCn1ccc2c(C(=O)O)cccc21`, the figure is 17.7%; as for `Fc1ccc([C@@H]2COC[C@H]2NCc2cccc(F)c2)cc1`, 20.2%.

For the compound `Cc1ccccc1S(=O)(=O)N1CCc2c(ncnc2N(C)C)C1`, the INHIBITION stood at 66.1%.

In the case of `CNC(=O)N1CCc2nc(C(=O)Nc3cccnc3)sc2CC1`, the INHIBITION is on record as 42.6%. Consider `O[C@@H]1CN(c2nc3ccccc3s2)CC[C@H]1c1ccc2c(c1)OCO2`, for which the INHIBITION worked out at 68.1%. The value for `CC(NC(=O)NCc1ccoc1)c1ccc2c(c1)CC(=O)N2` (stereo unspecified) was -55.4%; that for `CC(C)(C)c1oc(C(N)=O)cc1CN1CCOC(C(F)(F)F)C1` (stereo unspecified) was 22.5%; that for `Cc1n[nH]c2nc(-c3cccc(Cl)c3)cc(C(=O)O)c12` was -1.99%. For the compound `COc1ccc(F)cc1C(=O)C1CCCN(Cc2ccc(C)s2)C1` (stereo unspecified), the INHIBITION is reported as 43.9%. As for `Cc1ccc(N2CCC3(CN(Cc4cccs4)CCC3(F)F)C2)nn1` (stereo unspecified), the figure is 61.3%; as for `Cc1cc(C)n(Cc2cccc(C(=O)N3CCOCC3(C)C)c2)n1`, -4.23%; as for `CN1[C@H](CN2CCCC2)C[C@@H]2CN(C(=O)c3cnccn3)CC[C@@H]21`, 18.6%.

As for `CN(C)S(=O)(=O)N1CC[C@H]2OCC[C@@]2(COc2cccnc2)C1`, the INHIBITION turned out to be 33%. The value for `COCCN(Cc1noc(-c2ccc(OC)cc2)n1)C1CC1` was 15.5%; that for `CC(C)c1cc(C(=O)N2CC[C@@H](c3ccc4c(c3)OCO4)[C@H](O)C2)[nH]n1` was 15.6%; that for `CC(C)CCNc1c(C#N)c2c(c3nncn13)CN(C)CC2` was 60.7%. The value for `CC(=O)N1CCC(NC(=O)Cc2csc(C(C)(C)C)n2)CC1` was 5.91%. As for `COc1ccccc1CNC(=O)Cn1nc(-c2ccc(F)cc2)oc1=O`, the figure is -16.1%; as for `O=C1NCCO[C@H]2CN(C(=O)Cc3cccs3)CC[C@@H]12`, 14%; as for `Cc1nc(NCC23CCCN2CCC3)cc(C2CCCNC2)n1` (stereo unspecified), -71.1%. As to `O=C(O)c1ccccc1CN1CCOC(CCc2ccncn2)C1` (stereo unspecified), the INHIBITION worked out at 20.8%. As for `CN(C)C(=O)N1CCOCC2(CCN(c3ncccn3)C2)C1` (stereo unspecified), the figure is -5.29%; as for `Cc1cnn(C2CN(CCOc3ccccc3C#N)C2)c1`, 58.8%. Regarding `Cn1[nH]c(C2CCCN(C(=O)CO)C2)cc1=O` (stereo unspecified), the INHIBITION was found to be 29%. The value for `O=C(c1ccc(S(=O)(=O)NCc2ccncc2)cc1)N1CCNCC1` was 19.5%; that for `O=C(O)C1(Cc2ccccc2F)CCCN(c2ncnc3[nH]ccc23)C1` (stereo unspecified) was 23.5%; that for `Cc1cc(CN2C[C@@H]3CC[C@H]2CN(C2Cc4ccccc4C2)C3)on1` was 64.5%. In the case of `Cc1nc(C(=O)N2CCN(c3ccc(Cl)c(Cl)c3)CC2)cs1`, the INHIBITION was 90.3%. The value for `O=C(O)[C@@H]1CN(C(=O)CCCc2ccc(F)cc2)C[C@H]1C1CC1` was -14.2%; that for `CCC(C)n1c(SCC(=O)N2CCOCC2)nc2cc(C)[nH]c2c1=O` (stereo unspecified) was 57.3%. As for `COc1ccc(C(=O)C2CCCN(Cc3ccncc3)C2)c(OC)c1` (stereo unspecified), the figure is -3.1%; as for `NC(=O)c1nnn(-c2ccc(Cl)cc2)n1`, -27.1%; as for `Nc1ccnc(N2CCCC(CO)(Cc3cccc(Cl)c3)C2)n1` (stereo unspecified), 44.9%.

Regarding `O=C(Nc1ccc(Cn2cccn2)cc1)N1CCC2(CC1)OCCO2`, the INHIBITION is 41%.

Consider `CCOC(=O)[C@]12CCCN(Cc3nccs3)C[C@H]1CN(CCOC)C2`, for which the INHIBITION came to -14.4%.

In the case of `O=C(C1CCOCC1)N(CCc1ccccc1)C1CCOC1` (stereo unspecified), the INHIBITION was determined as -5.33%. As for `Cc1ccc(N2CC[C@H]3OCC[C@@]3(C(=O)NC(C)C)C2)nn1`, the figure is 35.1%; as for `CCC(C(=O)N1CCCSCC1)N1CCCC1=O` (stereo unspecified), 21.5%. Take `O=C1N(C2CCOCC2)CCCC12CCN(c1ncccc1Cl)C2` (stereo unspecified): the INHIBITION is recorded as 12%.

The record behind these values is ChEMBL document CHEMBL4513216, “Probing the Open Global Health Chemical Diversity Library for Multistage-Active Starting Points for Next-Generation Antimalarials” (ACS Infect Dis, 2020).
